The full list was thinned out, with hits kept by preference.
ST2 inh: inhibitors of human ST2 (IL1RL1) binding to IL-33. Q01638. AlphaLISA ST2-Fc/biotin-IL-33 interaction, 1 h. inhibition, % for hits at 17 µM. 78,000 compounds, 2.3% hits; in the data active = inhibition above about 30%
Target sequence (Q01638 whole entry, looked up): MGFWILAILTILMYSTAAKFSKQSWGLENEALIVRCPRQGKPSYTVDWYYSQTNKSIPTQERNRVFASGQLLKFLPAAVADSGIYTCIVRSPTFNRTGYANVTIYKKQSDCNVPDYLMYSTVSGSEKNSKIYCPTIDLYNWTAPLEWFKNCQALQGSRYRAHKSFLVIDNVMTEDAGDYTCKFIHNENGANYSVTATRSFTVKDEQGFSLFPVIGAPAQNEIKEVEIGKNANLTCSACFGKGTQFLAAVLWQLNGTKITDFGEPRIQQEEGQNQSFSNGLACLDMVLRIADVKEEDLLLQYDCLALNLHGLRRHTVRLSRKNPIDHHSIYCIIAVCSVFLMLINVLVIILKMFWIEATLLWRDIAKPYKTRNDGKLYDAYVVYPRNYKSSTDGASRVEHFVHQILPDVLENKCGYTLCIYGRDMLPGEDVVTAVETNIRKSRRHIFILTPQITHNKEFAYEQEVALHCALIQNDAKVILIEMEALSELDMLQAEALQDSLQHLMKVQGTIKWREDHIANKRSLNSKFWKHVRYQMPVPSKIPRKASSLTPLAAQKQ
A number is an active result; i = inactive; ! = repeats disagree.

SMILES	ST2 inh
COCCCNC(=O)CN1C(=O)/C(=C\c2ccc(Cl)cc2)Sc2ccccc21	i
CC(=O)c1ccc(N2CN=c3s/c(=C\c4cccc([N+](=O)[O-])c4)c(=O)n3C2)cc1	i
COc1ccc(Cc2c(O)nc3n(c2=O)CCCS3)cc1	i
Cc1cc(Cn2cnc(-c3ccccc3)c2COCc2ccccc2)no1	i
O=C(CN1C(=O)/C(=C/c2ccccc2F)Sc2ccccc21)N1CCCCC1	39%
Cc1ccc(NC(=O)CN2CCCN(Cc3cccc(F)c3)S2(=O)=O)c(Cl)c1	i
CC(=O)Nc1ccc(N=Cc2cc(Br)cc(Cl)c2O)cc1	i
CC(C)Cn1c(NCc2ccccc2)nc2c1c(=O)[nH]c(=O)n2C	i
Cc1ccc(Cn2c(CCNC(=O)Nc3ccccc3Cl)nc3cccnc32)cc1	36%
CCCCOc1ccc(C2=N/C(=C\c3ccc(N(C)C)cc3)C(=O)O2)cc1	37%
COc1cc(OC)c(C2SCCN2S(=O)(=O)c2cccc(C)c2)cc1OC (configuration not stated)	i
COc1ccccc1/C=C/C1=NC(=C\c2cccc(Cl)c2Cl)/C(=O)O1	i
O=C(Nc1ccccc1)c1cc([N+](=O)[O-])ccc1Cl	i
CSc1ccc(C2C(C#N)=C(N)OC(C)=C2C(C)=O)cc1 (configuration not stated)	i
Cc1ccc(/C=C/NC(=O)c2ccco2)cc1C	31%
CCN(CC)S(=O)(=O)c1ccc(C(=O)N2CCN=C2SCc2cccc(C)c2)cc1	i
Cc1ccnc(NS(=O)(=O)c2ccc(NC(=O)COc3ccc(Cl)cc3Cl)cc2)n1	i
CCc1cc2c(=O)oc(-c3ccccc3C)nc2s1	33%
O=C(C1CCCN1S(=O)(=O)c1cccc2nsnc12)N1CCCCC1 (configuration not stated)	i
O=C(CCSc1ccccc1)Nc1ccccc1F	i
CCc1ccc(CN2CCSCC2)cc1	i
CCOC(=O)c1c(C)oc2cc(Br)c(OCC(=O)C(C)(C)C)cc12	i
O=C(c1cc2cc3ccc(Cl)cc3nc2o1)N1CCN(c2ccccc2)CC1	i
COc1cc2c(cc1OC)C(COc1ccc3c(C)cc(=O)oc3c1)N(C(=O)C(C)(C)C)CC2 (configuration not stated)	i
NCCCCCC(=O)O	i
SMILES	ST2 inh
Cc1nnc(SCCCNC(=O)C2CCS(=O)(=O)CC2)s1	i
Cc1ccc(C2=C/C(=C\c3cccs3)C(=O)O2)cc1C	68.0%
CC(=O)c1ccc(N=Cc2ccc(C=Nc3ccc(C(C)=O)cc3)cc2)cc1	i
Cc1ccc(S(=O)(=O)N2CCCCC2)cc1	i
Cc1ccc2cccc(SCc3nc(N)nc(Nc4ccccc4)n3)c2n1	i
Cc1cc(Oc2ccccc2F)c(F)cc1[N+](=O)[O-]	31.0%
O=C(Nc1cccc(F)c1)c1oc2ccccc2c1NC(=O)c1c(F)cccc1F	i
COc1ccc(/C=C2\N=C(c3ccccc3C)OC2=O)cc1	i
CCOc1ccc(C2=C/C(=C\c3cccs3)C(=O)O2)cc1	31.0%
Fc1ccc(Nc2cccc3nccnc23)cc1	49.0%
CN1CCN(C2=NC(=O)/C(=C/c3cccs3)S2)CC1	i
O=C(NCCC1=CCCCC1)c1ccc(CS(=O)(=O)c2ccc(Br)cc2)o1	i
CC(C)OCCCNC(=O)CCCn1c(=O)[nH]c2ccc(Br)cc2c1=O	i
CN(C)c1ccc(/C=c2\sc3nc4ccccc4n3c2=O)cc1	i
CCN1CCCC1CN(CC1CCN(CCOC)CC1)C(=O)C1CCOCC1 (configuration not stated)	i
CSc1ccc(S(=O)(=O)N(CC(=O)Nc2ccc(C(N)=O)cc2)c2ccc(C)cc2)cc1	i
O=c1oc2ccccc2c(N2CCN3CCCC3C2)c1[N+](=O)[O-] (configuration not stated)	i
N#CC1=C(N)N(c2ccccc2[N+](=O)[O-])C2=C(C(=O)CCC2)C1c1cccc([N+](=O)[O-])c1 (configuration not stated)	31%
Fc1ccccc1CN1CC[C@H](c2nc3ncccc3[nH]2)C1	i
COc1cc(OC)c(C=C2C(=O)OC3(CCCCC3)OC2=O)cc1Br	i
COc1ccc(NC(=O)c2ccccc2Br)cc1	i
CCN(CC)S(=O)(=O)c1ccc(C(=O)Nc2c3c(nn2C(C)(C)C)CS(=O)C3)cc1 (configuration not stated)	i
CCOc1cccc2cc(-c3csc(C)n3)c(=O)oc12	i
O=S(=O)(c1ccccc1)c1nc(-c2ccc(F)cc2)oc1N1CCCCC1	i
COc1ccc(-n2cc3c([N+](=O)[O-])cc([N+](=O)[O-])cc3n2)cc1	i
SMILES	ST2 inh
O=C1c2c(O)cc(O)cc2OC(c2ccc(O)c(O)c2)C1O (configuration not stated)	i
COc1ccc2cc3cc(C(=O)Nc4ccc(OC)c(Cl)c4)oc3nc2c1	31%
O=C(CN1C(=O)/C(=C\c2ccc(Cl)cc2)Sc2ccccc21)N1CCCCC1	41%
CCOC(=O)C1C(=O)C=C(c2ccc(F)cc2)CC1c1ccccc1C (configuration not stated)	i
COc1ccc(S(=O)(=O)N=C2C=CC(=O)c3ccccc32)cc1	39%
O=C(COc1ccc([N+](=O)[O-])cc1)NCc1ccccc1	i
O=[N+]([O-])c1ccc(Nc2c[nH]c3ccccc23)cc1	42.0%
CC1=C(n2nnc3ccccc32)C(c2ccccc2)C(C#N)=C(N)O1 (configuration not stated)	i
CC(C)Nc1nc(-c2ccc([N+](=O)[O-])cc2)nc2ccccc12	i
O=C1OC(c2cc([N+](=O)[O-])ccc2Cl)=N/C1=C\c1cccc(I)c1	i
N#Cc1nc(COc2ccccc2F)oc1N1CCCC1	53%
Cc1cc(C)c(C(=O)c2ccc(C(=O)N3CCOCC3)cc2)c(C)c1	i
O=[N+]([O-])c1cc(C(F)(F)F)ccc1N1CCN(c2ccc([N+](=O)[O-])c3cccnc23)CC1	45%
Cc1ccccc1NC1=CC(=O)CC(C)(C)C1	i
CC(=O)Nc1cccc(N(C)C)c1	i
COc1cccc2sc(NC(=O)c3ccco3)nc12	i
Cc1ccccc1C(=O)N(c1ccc(F)cc1)C1C=CS(=O)(=O)C1 (configuration not stated)	i
CC(C)(C)c1ccc(S(N)(=O)=O)cc1	i
COCCCNC(=O)c1cc2c(=O)n3ccccc3nc2n(CCCO)c1=N	i
O=C(Nc1ccc(Br)cc1)c1cc(=O)c2ccccc2o1	i
Nc1nc2n(n1)C(c1ccco1)CC(c1ccc(F)cc1)N2 (configuration not stated)	i
O=[N+]([O-])c1ccc(OCCOCCO)cc1	i
O=[N+]([O-])c1cccc(CN2CCC(N3CCCCCC3)CC2)c1	i
CC(=O)c1ccc(C(=O)Nc2nc3c(cc4c5c(cccc53)CC4)s2)cc1	i
O=C(NCc1ccccn1)C1CC(=O)N(CCc2ccccc2)C1 (configuration not stated)	i
COc1cccc(-n2c(=O)c3sccc3n(Cc3ccc(C)cc3)c2=O)c1	i

Screening results: PubChem, Paczesny and Yang Labs, IUPUI and University of Michigan
